# PubChem BioAssay (Tox21)
# Several values for one entry are separate records, joined by “and”; a condition that tells them apart may be missing. Equal values may be shown once. A number with no mark means an inactive call. Inconclusive results are not listed. Entries that show only a call come without a potency. Activity calls are given as the source filed them. Unless noted, calls follow the shape of the dose curve; as a rule, active = well fitted curve in the direction sought with a large enough effect in the repeat runs; inconclusive = weak or mixed curves; inactive = no such curve, though single readings can be large; an effect the other way counts as inactive or inconclusive.
# Assays:
# [1] = qHTS assay to identify small molecule antagonists of the estrogen related receptor (ERR) signaling pathway from Tox21 library - cell viability counter screen (AID 1224834); also: nearly all actives have a fitted effect of over 30% in size
# Method in brief: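 CellTiter-Fluor fluorescence, read after 30 min at 37 C, measures viability of ERR cells. Cells plated at 2,000/well and incubated 6 h before pin-tool compound addition, then exposed 17.5 hours at 37 C.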
# [2] = molecular target: Luciferin 4-monooxygenase (Photinus pyralis) (UniProt P08659); test: qHTS assay to identify small molecule inhibitors of firefly luciferase (AID 1224835); also: nearly all actives have a fitted effect of over 25% in size; also: potency is read from the fitted curve at half-maximal effect
# Luciferin 4-monooxygenase (Photinus pyralis), sequence (P08659 whole entry, looked up): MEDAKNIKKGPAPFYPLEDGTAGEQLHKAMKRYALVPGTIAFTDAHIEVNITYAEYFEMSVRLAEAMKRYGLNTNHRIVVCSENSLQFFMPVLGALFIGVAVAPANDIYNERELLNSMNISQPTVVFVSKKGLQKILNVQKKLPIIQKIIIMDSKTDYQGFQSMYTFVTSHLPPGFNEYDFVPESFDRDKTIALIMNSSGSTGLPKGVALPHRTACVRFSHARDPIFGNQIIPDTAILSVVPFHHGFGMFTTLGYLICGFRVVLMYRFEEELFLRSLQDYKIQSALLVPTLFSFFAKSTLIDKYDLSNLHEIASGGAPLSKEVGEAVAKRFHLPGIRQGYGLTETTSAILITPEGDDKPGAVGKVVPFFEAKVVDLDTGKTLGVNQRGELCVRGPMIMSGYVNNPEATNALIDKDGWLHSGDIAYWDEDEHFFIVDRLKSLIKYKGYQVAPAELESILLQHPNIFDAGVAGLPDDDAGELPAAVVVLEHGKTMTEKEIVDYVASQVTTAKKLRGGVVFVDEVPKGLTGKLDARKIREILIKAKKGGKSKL
# Method in brief: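 Inhibition of purified Photinus luciferase is measured by luminescence. Substrate levels (D-luciferin, ATP) sit at their KM values. Each compound is tested in a concentration series.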
# [3] = qHTS assay to identify small molecule antagonists of the constitutive androstane receptor (CAR) signaling pathway - cell viability counter screen (AID 1224837); also: nearly all actives have a fitted effect of over 45% in size
# Method in brief: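 Cytotoxicity counter-screen: CellTiter-Fluor fluorescence after 23 h compound exposure (15-point qHTS) in double-stable HepG2-CYP2B6-hCAR cells, with 50 nM CITCO added.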
# [4] = molecular target: Nuclear receptor subfamily 1 group I member 3 (Homo sapiens) (UniProt Q14994); test: qHTS assay to identify small molecule antagonists of the constitutive androstane receptor (CAR) signaling pathway (AID 1224838); also: nearly all actives have a fitted effect of over 40% in size
# Nuclear receptor subfamily 1 group I member 3 (Homo sapiens), sequence (Q14994 whole entry, looked up): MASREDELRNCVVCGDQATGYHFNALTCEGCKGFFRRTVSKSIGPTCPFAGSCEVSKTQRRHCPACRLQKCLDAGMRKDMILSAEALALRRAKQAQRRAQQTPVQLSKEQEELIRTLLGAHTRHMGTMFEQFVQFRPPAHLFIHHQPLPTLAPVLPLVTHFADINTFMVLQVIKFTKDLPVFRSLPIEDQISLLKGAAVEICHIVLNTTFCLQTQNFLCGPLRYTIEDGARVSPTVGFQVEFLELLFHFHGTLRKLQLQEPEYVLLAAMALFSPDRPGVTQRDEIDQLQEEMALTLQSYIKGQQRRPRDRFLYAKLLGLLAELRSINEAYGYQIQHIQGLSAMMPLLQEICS
# Method in brief: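 Antagonism measured as luciferase signal (ONE-Glo, 30 min, room temperature) in CAR-stimulated cells: HepG2-CYP2B6-hCAR double-stable line exposed 24 hr at 37 C to compound in a 15-point series plus 50 nM CITCO.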
# [5] = molecular target: Nuclear receptor subfamily 1 group I member 3 (Homo sapiens) (UniProt Q14994); test: qHTS assay to identify small molecule agonists of the constitutive androstane receptor (CAR) signaling pathway (AID 1224839); also: nearly all actives have a fitted effect of over 15% in size; also: potency is read from the fitted curve at half-maximal effect;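 as to activation: HepG2 cells stably carrying human CAR and a CYP2B6 luciferase reporter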
# Method in brief: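 HepG2 cells stably expressing hCAR and a CYP2B6-2.2kb luciferase reporter were treated with compounds at 15 concentrations plus 0.75 uM PK11195 (final) for 24 h at 37 C; luminescence was read after ONE-Glo addition.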
# [6] = molecular target: Thyrotropin receptor (Homo sapiens) (UniProt P16473); test: qHTS assay to identify small molecule agonists of the thyroid stimulating hormone receptor (TSHR) signaling pathway (AID 1224843; calls by dose curve; also: nearly all actives have a fitted effect of over 45% in size)
# Thyrotropin receptor (Homo sapiens), sequence (P16473 whole entry, looked up): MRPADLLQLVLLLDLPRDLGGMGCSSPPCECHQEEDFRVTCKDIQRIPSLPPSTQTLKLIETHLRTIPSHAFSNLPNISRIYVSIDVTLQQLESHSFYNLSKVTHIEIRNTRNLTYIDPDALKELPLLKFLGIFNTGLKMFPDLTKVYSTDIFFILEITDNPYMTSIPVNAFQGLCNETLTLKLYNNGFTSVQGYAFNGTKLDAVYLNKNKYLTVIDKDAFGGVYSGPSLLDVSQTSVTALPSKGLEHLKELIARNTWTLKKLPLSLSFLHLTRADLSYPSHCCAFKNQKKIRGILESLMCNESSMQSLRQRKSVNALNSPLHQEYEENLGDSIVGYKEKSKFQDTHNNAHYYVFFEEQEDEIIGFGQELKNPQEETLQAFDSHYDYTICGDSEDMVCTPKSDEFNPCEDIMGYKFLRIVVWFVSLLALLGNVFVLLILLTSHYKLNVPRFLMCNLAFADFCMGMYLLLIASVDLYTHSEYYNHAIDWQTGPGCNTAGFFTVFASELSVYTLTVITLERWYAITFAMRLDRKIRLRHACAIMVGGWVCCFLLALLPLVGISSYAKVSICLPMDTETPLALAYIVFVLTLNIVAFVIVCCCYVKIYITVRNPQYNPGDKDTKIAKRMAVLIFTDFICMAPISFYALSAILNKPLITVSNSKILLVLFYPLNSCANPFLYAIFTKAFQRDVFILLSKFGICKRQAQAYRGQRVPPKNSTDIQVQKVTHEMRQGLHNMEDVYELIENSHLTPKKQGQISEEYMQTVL
# Method in brief: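 Agonist activity read as cAMP rise via d2/cryptate HTRF competition, 1 h room-temperature detection, in HEK293 cells expressing TSHR. Fifteen-point titrations, each run in triplicate, with a 30 min room-temperature incubation beforehand.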
# [7] = qHTS assay to identify small molecule agonists of the hypoxia (HIF-1) signaling pathway - cell viability counter screen (AID 1224844; calls by dose curve; also: nearly all actives have a fitted effect of over 50% in size; also: potency is read from the fitted curve at half-maximal effect)
# Method in brief: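 Cytotoxicity measured by CellTiter-Glo ATP luminescence in the wells also read for beta-lactamase signal. Cells were HRE-bla ME-180 (2,000/well, 0.5% dialyzed FBS), exposed to compounds for 17 h at 37C.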
# [8] = qHTS assay to identify small molecule agonists of the hypoxia (HIF-1) signaling pathway (AID 1224846; active = well fitted activation curve with a large enough effect in the signal ratio in the repeat runs, not every such curve was filed as active; the % refers to the signal ratio)
# Method in brief: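 Compounds added to ME-180 cells carrying hypoxia-response-element beta-lactamase reporter (0.5% dialyzed FBS, 5 h preplating), 17 h at 37C; agonist activity detected by CCF4-AM B/G FRET read-out.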
# [9] = qHTS assay to identify small molecule agonists of H2AX - cell viability counter screen (AID 1224847; calls by dose curve; also: nearly all actives have a fitted effect of over 30% in size; also: potency is read from the fitted curve at half-maximal effect)
# Method in brief: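 Wild-type CHO-K1 cells (10% FBS medium) were plated overnight at 37C, exposed to compounds at 15 concentrations for 3 hr at 37C (0.76% DMSO final), and viability was read as CellTiter-Glo luminescence after 30 min at room temperature.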
# [10] = qHTS RealTime-Glo MT Cell Viability Assay in HepG2 cells - 24 hour (AID 1224867); also: nearly all actives have a fitted effect of over 50% in size
# Method in brief: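 Luminescence read-out: viable HepG2 cells reduce a prosubstrate to a NanoLuc substrate, giving a signal proportional to live cell number. Reads taken at 0, 8, 16, 24, 32 and 40 h of compound exposure at 37 C.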
# [11] = A CellTox Green Cytotoxicity Assay to monitor cytotoxicity in HEK293 cells - 0 hour (AID 1224869); also: nearly all actives have a fitted effect of over 50% in size
# Method in brief: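 Fluorescence from a DNA-binding dye excluded by viable cells was measured repeatedly in the same HEK293 wells (600 cells/well) during continuous compound exposure at 37 C. Each assay gives one read point: 0, 8, 16, 24, 32 or 40 h.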
# [12] = qHTS assay to identify small molecule agonists of the constitutive androstane receptor (CAR) signaling pathway - cell viability counter screen (AID 1224836); also: nearly all actives have a fitted effect of over 45% in size
# Method in brief: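 HepG2 cells stably carrying hCAR and a CYP2B6-2.2kb reporter were plated 4 h, then given compounds at 15 concentrations plus PK11195 (final 0.75 uM). After 23 h at 37 C, viability was read by CellTiter-Fluor fluorescence.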
# [13] = qHTS assay to identify small molecule antagonists of the estrogen related receptor signaling pathway with the pleiotropic PPARgamma coactivator (PGC) from Tox21 10K library - cell viability counter screen (AID 1224840; active = well fitted cell-killing curve with a large enough effect in the repeat runs, not every such curve was filed as active; also: nearly all actives have a fitted effect of over 40% in size)
# Method in brief: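 Counter-screen for cytotoxicity: after 17.5 h compound exposure at 37 C, CellTiter-Fluor reagent added to PGC/ERR cells for 30 min and fluorescence read. Cells were seeded at 2,000 per well 6 h before dosing.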
# [14] = qHTS assay to identify small molecule antagonists of the estrogen related receptor signaling pathway with the pleiotropic PPARgamma coactivator (PGC) from Tox21 10K library (AID 1224841; call rule not given here; also: actives are mostly falling curves and most rising ones were filed inactive; nearly all actives have a fitted effect of over 50% in size; also: potency is read from the fitted curve at half-maximal effect)
# Method in brief: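 Luminescence (One-Glo, 30 min at room temperature) after 18 h compound treatment at 37 C of PGC/ERR reporter cells plated at 2,000 cells/well and settled 6 h beforehand.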
# [15] = qHTS assay to identify small molecule agonists of the estrogen related receptor signaling pathway with the pleiotropic PPARgamma coactivator (PGC) from Tox21 10K library (AID 1224842); also: nearly all actives have a fitted effect of over 15% in size
# Method in brief: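 Luminescence from One-Glo (30 min, room temperature) measured after PGC/ERR cells had 18 h at 37 C with pinned compound (23 nL in DMSO). Cells had been seeded at 2,000 per well and pre-incubated 6 h.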
# [16] = qHTS assay to identify small molecule antagonists of the estrogen related receptor (ERR) signaling pathway from Tox21 library (AID 1224848); also: nearly all actives have a fitted effect of over 50% in size; also: potency is read from the fitted curve at half-maximal effect
# Method in brief: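 Luciferase luminescence (ONE-Glo, 30 min room temperature) was the read-out. Cells of the NTP-supplied ERR line, 2,000 per well, were given 6 h at 37 C before compound addition in DMSO and 18 h exposure at 37 C.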
# [17] = qHTS assay to identify small molecule agonists of the estrogen related receptor (ERR) signaling pathway from Tox21 library (AID 1224849; calls by dose curve; also: nearly all actives have a fitted effect of over 15% in size); details: ERR reporter cell line, ONE-Glo luciferase, 18 h
# Method in brief: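 Luminescent agonist read-out (One-Glo, 30-minute room-temperature incubation) following 18-hour compound treatment at 37 C of the ERR cell line, which had been plated 6 hours before dosing.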
# [18] = qHTS assay to identify small molecule agonists of H2AX (AID 1224845; active = well fitted activation curve with a large enough effect in the signal ratio in the repeat runs, not every such curve was filed as active; the % refers to the signal ratio)
# Method in brief: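 Phospho-H2AX Ser139 measured by HTRF (ex 320 nm; em 665 and 620 nm) after 24 hr antibody incubation. Compounds, 15 concentrations, 0.76% DMSO, were applied to CHO-K1 cells for 3hr at 37C before lysis.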
# [19] = qHTS RealTime-Glo MT Cell Viability Assay in HEK293 cells - 32 hour (AID 1224868); also: nearly all actives have a fitted effect of over 50% in size; also: potency is read from the fitted curve at half-maximal effect
# Method in brief: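 Nonlytic real-time viability readout: viable cells convert prosubstrate to NanoLuc substrate, giving luminescence proportional to live cell number. HEK293, 600 cells/well, compound added after 5 h, continuous culture at 37 C.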
Compound,Potency [1],Potency [2],Potency [3],Potency [4],Potency [5],Potency [6],Potency [7],outcome [8],Potency [9],Potency [10],Potency [11],Potency [12],Potency [13],Potency [14],Potency [15],Potency [16],"activity change, positive = activation ([17]; at 92.4 µM (top of the series))",Potency [18],Potency [19],"activity change, positive = activation ([17]; at 42.5 µM (top of the series)) [%]"
N#CCCCl,inactive,inactive,inactive,inactive,inactive,inactive,inactive,inactive,inactive,inactive,inactive,,,,,,,,,
CC(C)(OOC(C)(C)c1ccccc1)c1ccccc1,inactive,,inactive,,24 µM (active) and 8.63 µM (active),inactive,inactive,inactive,99.3 µM (active),inactive,inactive,inactive,inactive,inactive,inactive,inactive,7.35% and 4.9%,,,
O=S(=O)(Oc1ccc(Cl)cc1)c1ccc(Cl)cc1,inactive,,inactive,inactive,69.5 µM (active) and 48.6 µM (active),inactive,inactive,inactive,,inactive,inactive,inactive,,inactive,inactive,inactive,-19.6% and -8.56%,inactive,,
O=C1C=CC(=O)C=C1,inactive,,inactive,,inactive,inactive,49.2 µM (active) and 49 µM (active),,inactive,inactive,,inactive,,,,,,inactive,inactive,
CCOP(=S)(OCC)O/N=C(\C#N)c1ccccc1,inactive,,inactive,,,inactive,inactive,inactive,inactive,inactive,,,inactive,inactive,inactive,inactive,4.34%,inactive,,3.78
CNC(=O)N(C)c1nnc(C(C)(C)C)s1,inactive,,inactive,inactive,inactive,inactive,inactive,,inactive,inactive,,,inactive,,,,,inactive,,
Cc1ccc(N)c(N)c1,,15.9 µM (active) and 2.52 µM (active),inactive,inactive,27.4 µM (active) and 24.3 µM (active),inactive,inactive,inactive,inactive,inactive,inactive,,inactive,,,,,,,
N[C@@H](Cc1ccc(N(CCCl)CCCl)cc1)C(=O)O,inactive,,inactive,,,inactive,23.5 µM (active) and 23.9 µM (active),,inactive,inactive,,,inactive,,,,,,5.27 µM (active),
CCN(N=O)C(N)=O,inactive,,inactive,,,inactive,inactive,inactive,inactive,inactive,inactive,,,,,,,,inactive,
NNC(=S)NN,,inactive,inactive,,,inactive,,,inactive,inactive,inactive,inactive,,62.8 µM (active) and 61.1 µM (active),inactive,62.8 µM (active),-65.9% and -38.7%,,,
CCC(C)(C)c1ccc(O)cc1,inactive,,inactive,,,inactive,inactive,inactive,80 µM (active),inactive,inactive,inactive,inactive,inactive,inactive,inactive,-16.7% and -1.98%,,,-6.2
O=C(O)CC[N+](=O)[O-],inactive,,inactive,,,,inactive,,inactive,inactive,inactive,,inactive,,,,,,inactive,
CCCCC(CC)COC(=O)c1ccc(C(=O)OCC(CC)CCCC)c(C(=O)OCC(CC)CCCC)c1 (stereo not given),inactive,,inactive,,inactive,inactive,inactive,inactive,inactive,inactive,inactive,inactive,inactive,,,,,inactive,inactive,
